The results in this text go back to PubChem BioAssay (Tox21).

Values joined by “and” are separate entries in the source; they are usually repeats but may differ in a detail not shown here. Identical values can stand only once. Records with an inconclusive call do not appear. Entries that show only a call come without a potency. A structure can be active in one record and inactive in another. Active and inactive are the calls of the source. Calls follow the shape of the dose curve; as a rule, active = well fitted cell-killing curve with a large enough effect in the repeat runs; inconclusive = weak or mixed curves, or effect the other way; inactive = no such curve, though single readings can be large or run the other way.
Potency is read from the fitted curve at half-maximal effect.

The assay in a line: qHTS assay to identify small molecule agonists of the estrogen receptor alpha (ER-alpha) signaling pathway in the presence of an antagonist - cell viability counter screen (AID 1259386).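 Also: cells exposed to compounds for 22 h at 37 °C before the viability read; nearly all actives have a fitted effect of over 30% in size.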 The note with it: VM7Luc4E2 viability, CellTiter-Fluor fluorescence, 22 h; series mostly up to 92.4 µM. The source says: National Center for Advancing Translational Sciences [NCATS]
NIH Chemical Genomics Center [NCGC]
U.S. Environmental Protection Agency [EPA]
National Institutes of Environmental Health Sciences [NIEHS]
National Toxicology Program [NTP]
U.S. Food and Drug Administration [FDA]
Estrogen receptor (ER), a member of nuclear hormone receptor plays an important role in development, metabolic homeostasis and reproduction. Two subtypes of ER, ER-alpha and ER-beta, have similar expression patterns with some uniqueness in both types. Endocrine disrupting chemicals (EDCs) and their interactions with steroid hormone receptors like ER causes disruption of normal endocrine function. Therefore, it is important to understand the effect of environmental chemicals in ER signaling pathway. For identifying ER agonists, VM7Luc4E2 cell line has been used in the current assay.
VM7Luc4E2 cell line (provided by Denison MS, University of California) endogenously expresses full-length ER-alpha and is stably transfected with a plasmid containing four estrogen responsive elements (ERE) upstream of a luciferase reporter gene. This current screening for measuring luciferase reporter gene activity using VM7Luc4E2 cells against Tox21 10K library collection is a confirmation study on agonist mode screening in presence of ER-antagonist (ICI-182,780) at 10.0nM final concentration. The cytotoxicity of the compounds was tested in parallel by measuring the cell viability using CellTiter-Fluor assay system (Promega, Madison, WI) in the same wells.
Tox21 Assay Protocol Summary:
VM7Luc4E2 cells were cultured in phenol red free assay medium containing 10% charcoal stripped FBS for 5 days prior to the assay. The cells were dispensed at 4,000 cells in 4uL of assay medium per well into white wall/solid-bottom 1536-well plates (Corning Life Sciences, Corning, NY) using a Multidrop Combi (Thermo Fisher Scientific Inc., Waltham, MA) dispenser. After the assay plates were incubated at 37C and 5% CO2 for 24hr, 1uL of 10.0nM (final concentration) ICI-182,780 or assay buffer was added using two separate tips of Flying Reagent Dispenser (FRD, Aurora Discovery, San Diego, CA). Then 23nL of compounds dissolved in DMSO at 15 concentrations and positive controls or DMSO only was transferred to the assay plates by a Pintool station (Wako, San Diego, CA). The assay plates were incubated at 37C and 5% CO2 for 22hr. After 21hr incubation at 37C, 1uL/well CellTiter-Fluor reagent (Promega Corporation, Madison, WI) was added to each well using FRD and after 1hr incubation at 37C and 5% CO2, the fluorescence signal was measured on ViewLux plate reader (PerkinElmer, Shelton, CT).
Background: Quantitative high-throughput screening tests each substance at several concentrations.
Take `NNC(N)=S`: the Potency result is “inactive”.

In the case of `c1ccc(P(c2ccccc2)c2ccccc2)cc1`, the Potency entry was “inactive”.

As to `CCOc1cc(C=O)ccc1O`, the Potency result was “inactive”.

Regarding `CNC(=O)Oc1cccc2c1OC(C)(C)O2`, the Potency result was “inactive”. Then `Oc1cc(Cl)ccc1Cl`, with “inactive”; and `CCC(C)c1cc([N+](=O)[O-])cc([N+](=O)[O-])c1O` (stereo not given), with “inactive and 24.3 µM (active)”.

For the molecule `Cc1ccccc1[N+](=O)[O-]`, the Potency result was “inactive”.

For `c1nc[nH]n1`, the Potency result is “inactive”. On to `CC(C)(C)c1ccccc1O`, for which the Potency result was “inactive”. With `N[C@@H](Cc1ccc(N(CCCl)CCCl)cc1)C(=O)O`, the Potency result is “inactive”. For `CCCCCc1cc(O)cc(O)c1`, the Potency entry is “inactive”.

On to `O=C(O)C(F)(F)C(F)(F)C(F)(F)C(F)(F)C(F)(F)C(F)(F)C(F)(F)F`, for which the Potency result was “inactive”. Consider `CCCCN(CCCC)N=O`, for which the Potency result was “inactive”. Under `C[C@]12CCC(=O)C[C@@H]1CC[C@@H]1[C@@H]2CC[C@]2(C)[C@@H](O)CC[C@@H]12` stands “inactive”. Consider `N#Cc1cc(Br)c(O)c(Br)c1`, for which the Potency result was “inactive”. On to `CN(C)C(=O)Nc1ccc(Cl)cc1`, for which the Potency entry was “inactive”. On to `O=C(O)CC[N+](=O)[O-]`, for which the Potency result is “inactive”. Then `c1ccc(NNc2ccccc2)cc1`, with “inactive”; and `Oc1c(Cl)c(Cl)c(Cl)c(Cl)c1Cl`, with “inactive”; and `O=P(Oc1ccccc1)(Oc1ccccc1)Oc1ccccc1`, with “inactive”. Take `CCOP(=S)(OCC)O/N=C(\C#N)c1ccccc1`: the Potency result was “inactive”. `Nc1ccncc1`: the Potency result is “inactive”.

Regarding `Nc1cccnc1`, the Potency entry is “inactive”. In the case of `CC(C)(c1cc(Cl)c(O)c(Cl)c1)c1cc(Cl)c(O)c(Cl)c1`, the Potency result was “inactive”. Take `CCCCOCCOP(=O)(OCCOCCCC)OCCOCCCC`: the Potency result was “inactive”. Regarding `CCCCCCCCC(=O)NCc1ccc(O)c(OC)c1`, the Potency entry was “inactive”.

For the molecule `Nc1ccc(Cl)cc1N`, the Potency result was “inactive”. Consider `CCCCCCCCCCCOC(=O)c1ccccc1C(=O)OCCCCCCCCCCC`, for which the Potency entry was “inactive”. Take `CC(C)Oc1cc(-n2nc(C(C)(C)C)oc2=O)c(Cl)cc1Cl`: the Potency result is “inactive”. Take `NCc1cccnc1`: the Potency result is “inactive”. Consider `CC(C)C(=O)OCC(C)(C)C(OC(=O)C(C)C)C(C)C` (stereo not given), for which the Potency entry is “inactive”.

Turning to `O=C(Nc1ccc(Br)cc1)c1cc(Br)cc(Br)c1O`, the Potency was 21.6 µM (active) and 9.69 µM (active). On to `Oc1cc(Cl)c(Cl)cc1Cl`, for which the Potency result was “inactive”. As to `CC(C)N(C(=O)SCC(Cl)=C(Cl)Cl)C(C)C`, the Potency result was “inactive”. On to `C=CCc1ccc(OC)cc1`, for which the Potency entry was “inactive”. Then `Cc1c(COC(=O)[C@@H]2[C@H](/C=C(\Cl)C(F)(F)F)C2(C)C)cccc1-c1ccccc1`, with “inactive”; and `COc1ccc(C=O)cc1`, with “inactive”.

Take `CCOC(=S)S`: the Potency entry was “inactive”.

For the molecule `CCOc1cc(Oc2ccc(C(F)(F)F)cc2Cl)ccc1[N+](=O)[O-]`, the Potency result was “inactive”. As to `CCCCN(CC)c1c([N+](=O)[O-])cc(C(F)(F)F)cc1[N+](=O)[O-]`, the Potency entry is “inactive”.
